# In ChEMBL document CHEMBL3988442, “University of Dundee, Small-Polar-MMV Screening Library” (2021):
# For some of these results: Potency and affinity values are given separately.
# Key:
# Set-up in all cases: scale not given: direction of the effect not stated beside the values
# [1] = biological target: Protein translocase subunit SecA (Escherichia coli (strain K12)) (UniProt P10408); experiment: Assay to Identify E. coli SecA ATPase Inhibitors; format: functional; conditions: 30 µM
# [2] = biological target: T1, Ubiquitin-activating enzyme e1, putative (Leishmania donovani (strain BPK282A1)) (UniProt E9BSI1); experiment: Leishmania donovani Ubiquitin Activating Enzyme (LdE1); format: functional; conditions: 30 µM
# T1 sequence (whole entry): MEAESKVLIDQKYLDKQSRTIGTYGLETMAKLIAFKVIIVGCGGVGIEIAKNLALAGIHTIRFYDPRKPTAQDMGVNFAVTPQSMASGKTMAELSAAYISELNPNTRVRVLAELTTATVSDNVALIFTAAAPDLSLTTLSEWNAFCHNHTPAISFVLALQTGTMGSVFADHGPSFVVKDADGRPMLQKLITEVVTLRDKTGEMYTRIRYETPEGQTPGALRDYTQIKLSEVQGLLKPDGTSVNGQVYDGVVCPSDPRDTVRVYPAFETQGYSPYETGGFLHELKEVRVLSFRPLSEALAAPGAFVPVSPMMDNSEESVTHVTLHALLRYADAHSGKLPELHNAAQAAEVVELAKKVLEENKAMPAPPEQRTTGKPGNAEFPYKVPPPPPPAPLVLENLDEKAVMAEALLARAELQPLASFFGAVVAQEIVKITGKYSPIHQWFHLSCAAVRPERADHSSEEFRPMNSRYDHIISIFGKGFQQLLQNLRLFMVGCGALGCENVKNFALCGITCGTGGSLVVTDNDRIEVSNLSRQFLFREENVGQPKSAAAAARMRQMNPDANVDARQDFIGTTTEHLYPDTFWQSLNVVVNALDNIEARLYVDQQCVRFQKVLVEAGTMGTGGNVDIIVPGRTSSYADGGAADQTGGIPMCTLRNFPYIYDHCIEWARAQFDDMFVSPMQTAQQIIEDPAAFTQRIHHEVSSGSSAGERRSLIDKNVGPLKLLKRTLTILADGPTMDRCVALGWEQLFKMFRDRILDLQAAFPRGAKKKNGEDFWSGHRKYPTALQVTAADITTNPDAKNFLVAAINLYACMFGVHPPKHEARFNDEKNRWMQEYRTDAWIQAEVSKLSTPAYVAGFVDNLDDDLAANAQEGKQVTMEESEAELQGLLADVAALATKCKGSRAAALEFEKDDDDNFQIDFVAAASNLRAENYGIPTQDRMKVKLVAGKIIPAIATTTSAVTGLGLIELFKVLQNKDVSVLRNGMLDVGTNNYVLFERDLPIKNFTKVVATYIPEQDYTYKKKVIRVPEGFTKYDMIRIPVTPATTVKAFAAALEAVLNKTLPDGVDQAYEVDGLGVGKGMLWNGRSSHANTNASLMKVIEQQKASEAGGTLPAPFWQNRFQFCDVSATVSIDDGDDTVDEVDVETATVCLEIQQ
# [3] = biological target: AMP-activated protein kinase, AMPK (Homo sapiens) (UniProt P54646+O43741+P54619+Q9UGJ0+Q9Y478+Q13131+Q9UGI9); experiment: AMP-dependent Kinase enzyme assay. An in vitro enzyme assay that detects ADP turnover that is directly proportional to AMPK activity. This uses naive AMPK that is activated during the assay with MK-8722; format: functional; conditions: 30 µM
# [4] = biological target: Sialic acid-binding Ig-like lectin 9 (Homo sapiens) (UniProt Q9Y336); experiment: Hs-Siglec9 ALPHAscreen SOP 20170721; conditions: 10 µM
# Sialic acid-binding Ig-like lectin 9 (Homo sapiens), sequence (Q9Y336 whole entry): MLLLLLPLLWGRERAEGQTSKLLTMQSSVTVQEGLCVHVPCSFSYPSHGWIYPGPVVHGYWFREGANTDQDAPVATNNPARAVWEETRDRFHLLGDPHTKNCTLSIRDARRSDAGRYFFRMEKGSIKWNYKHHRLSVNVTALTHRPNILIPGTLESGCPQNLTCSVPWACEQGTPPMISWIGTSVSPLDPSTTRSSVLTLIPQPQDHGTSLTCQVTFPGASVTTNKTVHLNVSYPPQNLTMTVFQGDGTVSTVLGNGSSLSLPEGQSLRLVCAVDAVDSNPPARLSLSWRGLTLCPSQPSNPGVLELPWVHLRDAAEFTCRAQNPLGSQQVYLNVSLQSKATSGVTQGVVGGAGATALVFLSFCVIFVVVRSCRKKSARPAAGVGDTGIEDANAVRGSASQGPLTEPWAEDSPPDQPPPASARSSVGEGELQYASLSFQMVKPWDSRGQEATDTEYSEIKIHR
# Trypanosoma cruzi = experiment: Trypanosoma cruzi phosphomannomutase and mannose-1-phosphate guanylyltransferase assay; format: functional; conditions: 10 µM
# [5] = biological target: T2, Arginase-2, mitochondrial (Homo sapiens) (UniProt P78540); experiment: in vitro enzyme assay to detect the production of urea directly proportional to the activity of Arginase II; format: functional; conditions: 33.3 µM; note: in the data most compounds retested in dose-response had high values
# T2 sequence (whole entry): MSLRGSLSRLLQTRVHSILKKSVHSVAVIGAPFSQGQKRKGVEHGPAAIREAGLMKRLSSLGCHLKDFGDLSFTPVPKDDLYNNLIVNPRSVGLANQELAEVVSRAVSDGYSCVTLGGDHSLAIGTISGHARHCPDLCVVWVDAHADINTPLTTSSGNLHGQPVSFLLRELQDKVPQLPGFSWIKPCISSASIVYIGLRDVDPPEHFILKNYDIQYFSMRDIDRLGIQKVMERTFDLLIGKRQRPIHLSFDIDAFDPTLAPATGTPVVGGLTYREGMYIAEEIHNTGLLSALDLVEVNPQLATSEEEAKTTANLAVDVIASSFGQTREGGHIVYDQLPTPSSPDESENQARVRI
# [6] = biological target: T3, Proteasome subunit beta (Trypanosoma cruzi) (UniProt O96673); experiment: Trypanosoma cruzi proteasome chymotrypsin-like activity (TcProtChymo) assay.; note: in the data most compounds retested in dose-response had high values; format: functional; conditions: 9.37 µM
# T3 sequence (whole entry): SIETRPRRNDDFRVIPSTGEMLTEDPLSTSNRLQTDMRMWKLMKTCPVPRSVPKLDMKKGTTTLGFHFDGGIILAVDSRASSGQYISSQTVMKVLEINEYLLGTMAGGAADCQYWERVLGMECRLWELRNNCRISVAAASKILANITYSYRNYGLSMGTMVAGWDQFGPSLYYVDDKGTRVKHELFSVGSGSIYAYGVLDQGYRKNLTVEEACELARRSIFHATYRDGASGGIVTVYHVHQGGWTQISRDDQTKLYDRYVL
# Homo sapiens = species on record: Homo sapiens; experiment: To identify inhibition of the IFN signalling (Jak-Stat) pathway via expression of an eGFP reporter gene under the control of an IFN-stimulated response element (ISRE) containing MxA promoter.; format: functional; conditions: 30 µM
# [7] = biological target: T4, Tyrosyl-tRNA synthetase, putative (Trypanosoma cruzi (strain CL Brener)) (UniProt Q4DSP6); experiment: Trypanosoma cruzi tyrosyl tRNA synthetase (TcYRS) _High Tyrosine SOP; format: functional; conditions: 30 µM; note: in the data most compounds retested in dose-response had high values
# T4 sequence (whole entry): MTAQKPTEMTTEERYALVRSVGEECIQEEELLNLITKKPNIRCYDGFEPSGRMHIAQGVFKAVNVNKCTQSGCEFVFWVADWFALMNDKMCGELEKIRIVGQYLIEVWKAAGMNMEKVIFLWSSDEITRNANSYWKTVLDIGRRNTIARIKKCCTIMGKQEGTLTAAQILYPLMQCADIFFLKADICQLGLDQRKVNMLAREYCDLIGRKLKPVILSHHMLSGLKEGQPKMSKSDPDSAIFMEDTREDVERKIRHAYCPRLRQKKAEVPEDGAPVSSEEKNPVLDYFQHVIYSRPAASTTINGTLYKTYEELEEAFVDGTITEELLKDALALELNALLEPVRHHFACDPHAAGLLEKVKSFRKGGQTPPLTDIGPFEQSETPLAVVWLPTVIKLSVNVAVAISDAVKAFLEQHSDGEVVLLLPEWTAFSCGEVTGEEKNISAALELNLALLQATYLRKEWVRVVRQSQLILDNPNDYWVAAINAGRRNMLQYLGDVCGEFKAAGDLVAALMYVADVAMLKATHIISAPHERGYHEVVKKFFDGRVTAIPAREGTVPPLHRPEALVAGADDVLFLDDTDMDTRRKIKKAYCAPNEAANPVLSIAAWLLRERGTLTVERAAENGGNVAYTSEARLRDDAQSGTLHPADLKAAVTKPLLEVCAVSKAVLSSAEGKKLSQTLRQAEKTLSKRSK
# [8] = biological target: T4, Tyrosyl-tRNA synthetase, putative (Trypanosoma cruzi (strain CL Brener)); experiment: Trypanosoma cruzi tyrosyl tRNA synthetase (TcYRS) SOP; format: functional; conditions: 30 µM
# [9] = biological target: Chromo domain-containing protein 1 (Saccharomyces cerevisiae (strain ATCC 204508 / S288c) (Baker's yeast)) (UniProt P32657); experiment: ScCHD-1 Enzyme Inhibition Assay; format: functional; conditions: 30 µM; note: in the data most compounds retested in dose-response had high values
# Chromo domain-containing protein 1 (Saccharomyces cerevisiae (strain ATCC 204508 / S288c) (Baker's yeast)), sequence (P32657 whole entry, the tested form may be a part): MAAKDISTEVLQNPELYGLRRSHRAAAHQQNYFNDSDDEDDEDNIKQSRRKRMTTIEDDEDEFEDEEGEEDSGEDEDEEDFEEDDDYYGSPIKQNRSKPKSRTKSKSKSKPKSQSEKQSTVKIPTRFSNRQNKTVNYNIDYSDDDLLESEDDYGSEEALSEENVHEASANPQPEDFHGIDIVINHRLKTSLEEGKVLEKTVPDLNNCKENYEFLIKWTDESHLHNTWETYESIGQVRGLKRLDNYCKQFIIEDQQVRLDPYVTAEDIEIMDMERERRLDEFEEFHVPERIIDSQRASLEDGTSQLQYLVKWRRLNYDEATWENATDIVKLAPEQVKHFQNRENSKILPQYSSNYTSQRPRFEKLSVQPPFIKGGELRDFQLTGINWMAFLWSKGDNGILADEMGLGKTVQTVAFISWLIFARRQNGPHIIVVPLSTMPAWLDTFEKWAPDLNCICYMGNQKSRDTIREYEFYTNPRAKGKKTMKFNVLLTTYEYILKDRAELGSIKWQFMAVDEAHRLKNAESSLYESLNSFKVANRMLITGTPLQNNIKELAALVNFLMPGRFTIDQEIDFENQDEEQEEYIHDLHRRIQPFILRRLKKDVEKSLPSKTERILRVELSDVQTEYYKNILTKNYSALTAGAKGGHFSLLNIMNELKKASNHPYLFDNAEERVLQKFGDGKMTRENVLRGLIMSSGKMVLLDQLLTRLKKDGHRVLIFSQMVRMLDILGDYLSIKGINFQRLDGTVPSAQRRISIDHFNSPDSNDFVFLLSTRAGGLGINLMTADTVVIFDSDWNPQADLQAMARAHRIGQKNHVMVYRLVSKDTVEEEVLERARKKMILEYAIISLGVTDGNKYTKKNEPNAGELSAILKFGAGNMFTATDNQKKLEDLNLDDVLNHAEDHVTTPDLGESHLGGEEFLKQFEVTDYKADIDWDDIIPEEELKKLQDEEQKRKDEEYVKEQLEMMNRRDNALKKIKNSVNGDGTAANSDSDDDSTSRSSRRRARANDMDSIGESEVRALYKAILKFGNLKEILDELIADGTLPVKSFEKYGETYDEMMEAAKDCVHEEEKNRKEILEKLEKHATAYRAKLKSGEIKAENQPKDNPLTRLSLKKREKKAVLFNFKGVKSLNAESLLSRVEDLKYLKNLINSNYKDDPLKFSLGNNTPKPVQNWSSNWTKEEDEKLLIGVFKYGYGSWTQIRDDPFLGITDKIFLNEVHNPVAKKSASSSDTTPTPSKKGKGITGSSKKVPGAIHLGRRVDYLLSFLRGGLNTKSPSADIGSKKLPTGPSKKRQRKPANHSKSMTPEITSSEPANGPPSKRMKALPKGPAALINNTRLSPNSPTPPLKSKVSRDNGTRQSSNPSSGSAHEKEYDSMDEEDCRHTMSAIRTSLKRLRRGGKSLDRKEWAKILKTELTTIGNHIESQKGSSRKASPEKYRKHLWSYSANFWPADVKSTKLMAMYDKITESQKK
# Protein translocase subunit SecA (Escherichia coli (strain K12)), sequence (P10408 whole entry): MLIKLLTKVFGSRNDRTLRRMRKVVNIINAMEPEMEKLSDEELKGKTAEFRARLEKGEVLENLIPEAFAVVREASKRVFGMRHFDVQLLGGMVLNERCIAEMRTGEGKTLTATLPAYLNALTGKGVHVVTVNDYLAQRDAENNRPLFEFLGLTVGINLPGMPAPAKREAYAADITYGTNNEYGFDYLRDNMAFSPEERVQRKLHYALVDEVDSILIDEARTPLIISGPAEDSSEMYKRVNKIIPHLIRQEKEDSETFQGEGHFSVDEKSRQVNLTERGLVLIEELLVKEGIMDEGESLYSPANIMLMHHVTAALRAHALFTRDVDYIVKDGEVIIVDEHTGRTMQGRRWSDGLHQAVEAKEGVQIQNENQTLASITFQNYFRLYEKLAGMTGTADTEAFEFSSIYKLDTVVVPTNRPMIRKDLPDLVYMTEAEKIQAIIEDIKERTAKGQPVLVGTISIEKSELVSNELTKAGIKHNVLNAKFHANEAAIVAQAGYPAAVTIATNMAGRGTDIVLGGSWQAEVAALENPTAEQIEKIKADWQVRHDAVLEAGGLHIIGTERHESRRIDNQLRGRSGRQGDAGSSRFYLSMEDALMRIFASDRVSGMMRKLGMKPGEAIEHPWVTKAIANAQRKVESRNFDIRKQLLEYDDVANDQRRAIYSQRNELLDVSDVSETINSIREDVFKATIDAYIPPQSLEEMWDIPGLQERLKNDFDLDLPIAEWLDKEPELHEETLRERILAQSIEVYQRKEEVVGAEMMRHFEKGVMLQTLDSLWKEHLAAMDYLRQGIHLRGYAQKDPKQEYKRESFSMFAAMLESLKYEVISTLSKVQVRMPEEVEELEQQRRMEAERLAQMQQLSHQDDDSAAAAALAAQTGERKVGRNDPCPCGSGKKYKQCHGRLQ
SMILES,Percent Effect [1],Percent Effect [2],Percent Effect [3],Percent Effect [4],Percent Effect (Trypanosoma cruzi),Percent Effect [5],Percent Effect [6],Percent Effect (Homo sapiens),Percent Effect [7],Percent Effect [8],Percent Effect [9]
CN1CC(=O)N(c2cccnc2)CC12CCN(C(=O)C1CCCCC1)C2 (stereo not given),0.868%,10.7%,6.75%,12.8%,-1.74%,-72.9%,12.3%,24%,3.12%,2.5%,-2.49%
CN(C)CCCNC(=O)CNC(=O)N1CCc2c([nH]c3ccccc23)C1,-6.34%,-1.33%,20.1%,-2.5%,-2.16%,-10.4%,9.06%,13.6%,1.06%,-5.13%,-6.13%
Cc1nc(CCNC(=O)NC2CCN(c3ncccn3)CC2)cs1,-1.83%,11%,-4.69%,4.09%,1.19%,-1.6%,16%,22.2%,11.5%,21%,0.13%
CS(=O)(=O)c1ccc(CNC(=O)N2CCC(c3ccccc3)CC2)cc1,-1.75%,7.59%,0.598%,-2.13%,-5.76%,3.42%,5%,8.31%,-3.45%,1.27%,-6.29%
COc1ccc(C(=O)N(C)Cc2cccc(C#N)c2)c(OC)c1OC,-2.52%,8.11%,-1.05%,10.9%,1.95%,-2.08%,14.3%,1.4%,2.97%,3.66%,-2.24%
CC(C)n1ncc2c1NC(=O)CC21C(=O)Nc2c(Cl)cc(Cl)cc21 (stereo not given),-1.94%,6.67%,3.17%,6.18%,-0.197%,-9.33%,1.29%,13.3%,2.12%,10.3%,-4.48%
Cc1ncccc1CNCC1CCN(CC(O)c2ccccc2)CC1 (stereo not given),-5.43%,13.9%,-5.86%,1.69%,-0.308%,-1.07%,15.3%,3.05%,6.25%,17.7%,-29.1%
CN(Cc1cccc(F)c1)C1CCN(CCc2ccccn2)CC1,-3.25%,21.6%,-5.03%,-1.38%,-0.65%,-1.29%,9.34%,20.8%,3.96%,13.4%,-4.09%
CCC(=O)N1CCc2[nH]cnc2C12CCN(C(=O)c1snnc1C)CC2,-0.279%,5.33%,-6.44%,8.1%,0.876%,10.9%,13.8%,23.3%,0.546%,13.6%,-1.51%
CCOCc1ncn2c1CN(C(=O)Nc1cccc(C)c1)CC2,-0.857%,-173%,3.58%,1.03%,-2.54%,0.417%,9.21%,2.31%,12.9%,13.4%,1.64%
COCC1CN(C(=O)C2=CCCCC2)Cc2cnn(CC3CC3)c21 (stereo not given),-1.86%,13%,2.96%,2.46%,1.48%,-4.52%,10.1%,18%,7.41%,16.7%,-9.46%
Cc1ccsc1[C@@H]1CCN(C(=O)CCC(=O)N2CCCCCC2)C[C@H]1O,-3.23%,6.94%,-7.07%,-3.16%,1.46%,-1.32%,4.91%,-6.38%,5.26%,10.3%,-2.41%
CC(C)n1cc(CN2CCCN(C(=O)c3nccnc3N)CC2)cn1,-3.12%,13.5%,-6.54%,-11.2%,-0.586%,5.83%,17%,21.2%,8.91%,11%,5%
COc1c(CNCCNC(=O)Cc2ccc(F)cc2)c(C)nn1C,-1.17%,13.5%,1.18%,-2.01%,-7.52%,-4.99%,13.1%,12.1%,1.98%,-18.3%,-8.36%
CN(Cc1ccccc1)C1COC2(CCN(Cc3nccs3)CC2)C1 (stereo not given),-6.64%,13.3%,-9.84%,1.43%,3.09%,-51.1%,4.79%,-4.42%,4.17%,7.5%,-9.89%
Cc1nc2ccnn2c(C)c1CCC(=O)N1CCN(C2CC2)CC1,-4.83%,18.4%,9.42%,-13.6%,-7.38%,0.719%,10.9%,7.93%,4.43%,13.6%,-7.28%
Cc1nc(C2CCCN2CC(=O)N(Cc2ccsc2)C2CC2)no1 (stereo not given),-3.4%,-8.11%,-3.86%,2.75%,5.48%,-4.99%,10.6%,25.6%,14.8%,18.3%,-5.35%
Cc1ccc(C2CSCCN2C(=O)c2ccc(C(N)=O)cc2)o1 (stereo not given),-2.99%,5.41%,-7.52%,13.6%,1.47%,20.6%,10%,-21.9%,4.3%,11.1%,-2.9%
O=C(NCc1ccco1)[C@@H]1CCO[C@@H]2CCN(c3ccncn3)C[C@H]21,0.562%,2.67%,2.84%,5.63%,-5.02%,-56.5%,5.64%,3.81%,1.04%,-25%,-8.67%
CN1[C@H](Cn2cncn2)C[C@@H]2CN(Cc3cccc(C#N)c3)CC[C@@H]21,-1.53%,13.5%,-0.719%,-6.04%,0%,-2.5%,15%,-2.04%,9.9%,13.4%,2.31%
